Compound activity (PubChem BioAssay)
The sample as a whole holds a higher share of hits than the screen did.
Dicer processing: blocks human Dicer maturation of pre-miR-21 | Q9UPY3 | cat-ELCCA pre-miR-21 Dicer processing, chemiluminescence; active compounds read high | z-score at 25 µM | 6% of 47,000 active | AID 1347074; in the data active means z-score above about 3, passing the limit was not always enough;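 further: plate controls were vehicle for no effect and no enzyme for full effect; higher signal means more uncleaved substrate so more Dicer inhibition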
Target sequence (Q9UPY3 whole entry, looked up): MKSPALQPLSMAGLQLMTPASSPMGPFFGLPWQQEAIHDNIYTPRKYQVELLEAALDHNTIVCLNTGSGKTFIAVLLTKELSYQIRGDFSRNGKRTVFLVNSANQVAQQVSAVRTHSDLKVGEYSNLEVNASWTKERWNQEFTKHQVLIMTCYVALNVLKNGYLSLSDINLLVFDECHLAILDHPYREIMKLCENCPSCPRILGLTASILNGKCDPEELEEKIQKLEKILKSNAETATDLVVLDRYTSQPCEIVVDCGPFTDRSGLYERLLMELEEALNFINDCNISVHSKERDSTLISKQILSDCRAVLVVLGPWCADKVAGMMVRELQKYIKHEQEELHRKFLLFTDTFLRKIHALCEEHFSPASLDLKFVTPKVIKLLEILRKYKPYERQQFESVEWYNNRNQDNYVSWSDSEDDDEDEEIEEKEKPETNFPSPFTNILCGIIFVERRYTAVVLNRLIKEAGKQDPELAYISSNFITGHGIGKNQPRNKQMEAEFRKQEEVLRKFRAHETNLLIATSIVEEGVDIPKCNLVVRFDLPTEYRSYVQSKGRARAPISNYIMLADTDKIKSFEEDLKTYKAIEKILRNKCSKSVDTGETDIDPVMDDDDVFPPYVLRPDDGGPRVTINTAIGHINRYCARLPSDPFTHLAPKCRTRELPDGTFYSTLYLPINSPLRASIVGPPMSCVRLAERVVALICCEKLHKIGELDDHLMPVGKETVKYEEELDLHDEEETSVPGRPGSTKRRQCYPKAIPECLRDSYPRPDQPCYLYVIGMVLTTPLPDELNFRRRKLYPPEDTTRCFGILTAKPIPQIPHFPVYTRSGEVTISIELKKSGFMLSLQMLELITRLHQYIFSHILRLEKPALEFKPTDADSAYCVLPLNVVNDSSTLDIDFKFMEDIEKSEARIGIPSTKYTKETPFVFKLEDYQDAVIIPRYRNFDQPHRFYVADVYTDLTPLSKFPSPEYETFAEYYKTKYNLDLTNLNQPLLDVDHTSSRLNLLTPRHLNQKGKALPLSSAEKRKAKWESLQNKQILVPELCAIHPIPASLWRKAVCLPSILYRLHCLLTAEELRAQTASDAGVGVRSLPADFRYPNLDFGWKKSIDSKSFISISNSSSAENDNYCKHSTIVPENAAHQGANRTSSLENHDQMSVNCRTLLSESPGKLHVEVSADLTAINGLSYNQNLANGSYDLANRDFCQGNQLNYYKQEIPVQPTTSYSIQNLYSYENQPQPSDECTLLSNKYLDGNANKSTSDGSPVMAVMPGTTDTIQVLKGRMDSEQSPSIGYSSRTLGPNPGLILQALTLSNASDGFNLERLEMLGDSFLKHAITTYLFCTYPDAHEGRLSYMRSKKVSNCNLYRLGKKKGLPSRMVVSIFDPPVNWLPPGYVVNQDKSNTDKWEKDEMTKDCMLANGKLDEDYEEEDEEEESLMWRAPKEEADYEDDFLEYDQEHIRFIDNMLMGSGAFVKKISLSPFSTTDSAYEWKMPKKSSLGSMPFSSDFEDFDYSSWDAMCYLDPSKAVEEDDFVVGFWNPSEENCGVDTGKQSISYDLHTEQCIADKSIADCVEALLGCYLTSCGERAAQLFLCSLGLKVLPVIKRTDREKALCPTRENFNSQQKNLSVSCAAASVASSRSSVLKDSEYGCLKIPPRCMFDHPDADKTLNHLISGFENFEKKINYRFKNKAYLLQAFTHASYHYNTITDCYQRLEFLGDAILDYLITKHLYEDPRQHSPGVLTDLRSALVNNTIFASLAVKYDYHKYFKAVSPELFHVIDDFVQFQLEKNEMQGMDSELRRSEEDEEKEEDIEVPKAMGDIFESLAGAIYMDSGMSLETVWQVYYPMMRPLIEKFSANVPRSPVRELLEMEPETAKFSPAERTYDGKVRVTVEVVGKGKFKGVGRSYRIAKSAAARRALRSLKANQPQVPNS
Numbers without * were called inactive.

SMILES	Dicer processing
COc1ccc(OC)c(C2Oc3c(OC)cccc3C3CC(c4ccccc4O)=NN32)c1 (stereo not given)	0.8
CSCC[C@H](NC(=O)OC(C)(C)C)C(=O)OCc1ccc(CC(=O)O)cc1	3*
Cc1ccccc1-c1nnc2c3ccccc3c(C)nn12	4.96*
CCOC(=O)c1c(C)nn(-c2ncccc2N)c1C	0.83
CCc1cc(C)cc(OCC(O)Cn2c(C)[n+](C)c3ccccc32)c1 (stereo not given)	-0.79
COC(=O)c1cc(/C=C/C(=O)N(C(=O)NC2CCCCC2)C2CCCCC2)cn1C	0.64
O=C1c2oc3ccc(F)cc3c(=O)c2C(c2ccc(O)cc2)N1Cc1ccccc1Cl (stereo not given)	0.49
O=C(Cc1cccc2ccccc12)Nc1ccc2nccnc2c1	-0.91
CCNc1cc(N(C)C)nc(Oc2ccc(OCCOc3ccccc3C)nn2)n1	0.6
N=C(N)C12CC3CC(CC(C3)C1)C2	0.06
CCc1ccc(Oc2ccc(C(F)(F)F)cc2[N+](=O)[O-])cc1C	-0.38
COC(=O)c1c(NC(=O)COc2cccc(Br)c2)sc2c1C(C(=O)OC)CC2 (stereo not given)	-0.79
Cc1ccc(/C(O)=C2\C(=O)C(=O)N(CCCN3CCOCC3)C2c2ccc(F)cc2)cc1 (stereo not given)	-0.14
Cc1cccn2cc(-c3ccc(NS(=O)(=O)c4ccc(Cl)cc4)cc3)nc12	5.96*
COC(=O)c1scc(C)c1N	0.29
O=c1cc(CSc2nc3ccccc3s2)[nH]c2[nH]n(-c3ccccc3)c(=O)c12	0.06
O=C(CSc1nnc2ccccn12)Nc1nc(-c2ccc(Cl)cc2)ns1	-2.9
CCCCCCSC1=C(C#N)C(c2cccc(Cl)c2)CC(=O)N1 (stereo not given)	-1.2
CCCCOc1ccc(C2c3c(oc4ccccc4c3=O)C(=O)N2c2nnc(C)s2)cc1OCC (stereo not given)	0.4
CCOc1c(N2CC(C)OC(C)C2)c(=O)c1=O (stereo not given)	5.98*
Cc1ccc(-c2cn3c4ccccc4nc3n2CCN2CCOCC2)cc1	2.2
CC(C)S(=O)(=O)c1csc(NC(=O)Nc2ccc(C(F)(F)F)cc2)c1	2.18
CCOC(=O)N/N=C(\C)c1ccccc1O	0.81
CCCCCCNc1ncnc2c1sc1nc3c(cc12)COC(C)(C)C3	-0.33
COc1cccc2ccc(=O)n(C)c12	2.12
SMILES	Dicer processing
CC1=CC(C)(C)N(C(=O)NC2CCCCC2)c2cc(C)ccc21	-0.28
CCCCCn1c(=O)c2c(nc3n2CCN3c2ccc(OC)cc2)n(C)c1=O	-0.84
O=C(CSc1nnc(-c2ccco2)n1-c1ccc(OCc2ccccc2)cc1)c1ccccc1	-0.72
Cc1ccc(S(=O)(=O)N=S(c2ccc(C(=O)O)cc2)c2ccc(C(=O)O)cc2)cc1	1.25
CCOc1ccccc1C1C(C(=O)OCCSCC)=C(C)NC2=C1C(=O)CCC2 (stereo not given)	0.3
COc1ccc(O)c(-c2cc(C(F)(F)F)nc(-c3ccccc3)n2)c1	1.17
c1ccc(-c2nn3c(-c4ccccc4)nnc3c3ccccc23)cc1	4.55*
O=C1c2oc3ccc(Br)cc3c(=O)c2C(c2cccc(O)c2)N1Cc1ccccc1 (stereo not given)	1.2
Cc1cc2n(n1)C(c1cccs1)Nc1c(C)cccc1-2 (stereo not given)	1.43
COc1cccc(NC(=O)NCCN2CCN=C2C)c1	-0.02
Cc1nc2c(C)cccc2c2c1CCN2c1ccccc1F	3.21*
Cc1nccc(-c2cccc(N/N=C(\C#N)C(=O)c3ccc(Cl)cc3)c2)n1	2.58
CCOC(=O)c1sc(N(NC(=O)c2ccc(Cl)cc2)C(=O)c2ccc(Cl)cc2)c2c1CC(C)(C)CC2=O	0.24
COC(=O)c1ccccc1CS(C)(=O)=O	0.04
CC(C#N)(Nc1ccccc1)c1ccncc1 (stereo not given)	3.38*
O=C(COc1ncnc2cc(Cl)ccc12)Nc1ccccc1Cl	0.67
COc1cc2c(cc1OC)C(C)N(C(=O)Nc1ccc(OC)c(OC3CCCC3)c1)CC2 (stereo not given)	-0.25
CCC(C)NC(=O)c1nn2c(c1Cl)NC(c1ccc(Br)cc1)CC2C(F)(F)F (stereo not given)	-0.76
C/C(=N\O)c1sc2ccc(Cl)cc2c1C	-0.52
Nc1nc2ccc(Oc3ccc4nc(N)sc4c3)cc2s1	3.68*
O=C(Oc1ccc2c(c1)oc(=O)c1ccccc12)c1ccc(F)cc1	-0.25
COc1cc2c(cc1OC)C(c1cccc(C)c1)N(C(=O)c1sc3ccccc3c1Cl)CC2 (stereo not given)	-1.77
CCCc1c(C(=O)OCC)c2cc(NS(C)(=O)=O)ccc2n1S(C)(=O)=O	-0.37
C(=C\c1ccc2c(c1)OCO2)/C1=NN(c2ccccc2)C(c2ccc3c(c2)OCO3)C1 (stereo not given)	0.21
Cc1ccc(C)n1-c1cc(C(=O)O)cc(C(=O)O)c1	10.8*
SMILES	Dicer processing
CSc1nc(C)nc(Nc2ccc(Cl)cc2Cl)c1C#N	-0.83
CC(C)S(=O)(=O)c1csc(NC(=O)Nc2ccc(Cl)cc2)c1	19.4
O=C(CSc1nnc(-c2ccc(O)cc2)o1)c1ccc(Cl)cc1	-2.91
CCOC(=O)C(C#N)c1c([N+](=O)[O-])c(=O)n(-c2ccccc2)c2ccccc12 (stereo not given)	-1.6
C/C=C/C(=O)N(CC)c1ccccc1C	3.57*
O=C1CSC(=Nc2ccc(Cl)cc2)N1C(=O)c1ccccc1Cl	2.47
C[C@@H](N)C(=O)OCc1ccccc1	-0.77
COc1cc(N=C(N)N=C(N)N)cc(OC)c1	0.32
COc1cccc2c1OC(c1ccc(F)cc1)N1N=C(c3ccccc3O)CC21 (stereo not given)	8.55*
CCOC(=O)c1c(C)noc1-c1ccco1	7.69*
COc1ccc2ccccc2c1C(O)c1nccn1C (stereo not given)	-3.59
